# Pf growth 48h: Primary qHTS for delayed death inhibitors of the malarial parasite plastid, 48 hour incubation. 310,000 compounds, 5.9% hits. AID 504832, 2011. P. falciparum luciferase growth in erythrocytes, 48 h. Potency, µM (titrated, usually from 28.7 µM), inactives show at the highest dose activity change, negative = inhibition, actives largely listed as inhibitors; further: potency means the concentration at half of the fitted maximal effect; on the % scale 0 is the no-effect control and ±100 the full control effect
#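 Parasite viability was followed by luminescence of a genomically integrated firefly luciferase. Cultures held 0.1% parasitemia at 2% hematocrit (final), incubated under 5% CO2 at 37 C.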
# Shiga inhibitor: A qHTS for Small Molecule Inhibitors of Shiga Toxin | AID 2315, 2010 | Vero cells, Shiga toxin protein synthesis inhibition reporter | 290,000 compounds, 9.2% hits | inhibition, % at 38.7 µM; in the data active means inhibition mostly above about 28%, no sharp cut-off; inactive means mostly below about 43%; further: 0% is about no effect
# Pf growth 96h: Primary qHTS for delayed death inhibitors of the malarial parasite plastid, 96 hour incubation; P. falciparum luciferase reporter growth, 96 h; 320,000 compounds, 6.9% hits; Potency, µM (series often up to 28.7 µM), for the others: at the top dose activity change, negative = inhibition, actives largely listed as inhibitors; further: potency means the concentration at half of the fitted maximal effect; on the % scale 0 is the no-effect control and ±100 the full control effect
#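 Compounds incubated with erythrocytes infected by luciferase-expressing P. falciparum (2% hematocrit, 0.05% parasitemia final) for 96 hours, 37 C in 5% CO2. Growth inhibition scored as decreased luciferase luminescence.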
# HCV inhibitor: qHTS Assay for Inhibitors of Hepatitis C Virus (HCV) | Huh7.5.1 HCVcc-Cre infection, luciferase reporter, 44 h | Potency, µM (doses to about 41.8 µM), without a hit: at the top dose activity change, negative = inhibition, usual class: inhibitors | 340,000 compounds, 3.4% hits; further: potency means the concentration at half of the fitted maximal effect; on the % scale 0 is the no-effect control and ±100 the full control effect
#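 Infectious HCV cell culture screen: compound-treated cells (1,000/well, pre-plated 4 h) are infected with HCVcc-Cre at roughly 0.5 moi and grown 44 h. Infection is quantified by luciferase signal after 15 min substrate incubation at room temperature.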
# AMA1-RON2 inh: qHTS for Inhibitors of AMA1-RON; Towards Development of Antimalarial Drug Lead: Primary Screen; Plasmodium falciparum AMA1 (3D7) - RON2 peptide interaction; AlphaScreen AMA1-biotinylated RON2 peptide binding; Potency, µM (doses to about 58.2 µM), inactives show top-dose activity change, negative = inhibition, actives largely listed as inhibitors; 360,000 compounds, 0.2% hits; AID 720542, 2013;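 further: potency means the concentration at half of the fitted maximal effect; 0% = vehicle wells and -100% = peptide control; nearly all actives have a fitted effect of over 45% in size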
#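 AMA1 (3D7) with his tag at 25 nM final met compounds first, then biotinylated RON2 peptide at 25 nM; detection used donor plus acceptor beads, 10 µg/mL apiece, read by AlphaScreen after 30 min at room temperature.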
# CHX counter: Cycloheximide Counterscreen for Small Molecule Inhibitors of Shiga Toxin; cell reporter, cycloheximide protein synthesis inhibition counterscreen; max response, %; 300,000 compounds, 12% hits; AID 2314, 2010; in the data active means max response mostly above about 13%, no sharp cut-off; inactive means mostly below about 14%; further: read at 38.3 µM for the half of the compounds with a filed dose; 0% is about no effect
# * marks the source's active call; other numbers are inactive results; ? = inconclusive; · = not tested or not shown; [ ] = dose if it differs, or a comment. Most compounds without a hit are left out; they make up all but 21% or so of the library. Unless noted, the call rests on the fitted dose curve; in most records, active means well fitted curve in the direction sought with a large enough effect; inconclusive means small, poorly fitted or top-dose-only effect, or another doubt; inactive means no such curve, though single readings can be large; an effect the other way counts as inactive or inconclusive.
SMILES,Pf growth 48h,Shiga inhibitor,Pf growth 96h,HCV inhibitor,AMA1-RON2 inh,CHX counter
COc1cc2ccccc2cc1C(=O)Nc1ccc(N2CCN(C)CC2)cc1,?,60.0,·,12.6µM*,-19.8%,43.2*
O=C(COC(=O)COc1ccccc1)Nc1ncc([N+](=O)[O-])s1,2.3%,·,-1.3%,17.0%,29.6%,·
CCn1c(SC(C)C(=O)NC2CCCc3ccccc32)nnc1-c1cccs1 (centres undefined),·,-9.7,16.5µM*,6.4%,38.5%,-5.6
COc1ccc([C@H]2CC(=O)C=C(c3ccc(C)c4ccccc34)C2)cc1,?,·,1.17µM*,5.0%,10.8%,·
c1ccc(-c2ccccc2OCCCCn2ccnc2)cc1,11.7µM*,-6.6,?,-11.1%,?,1.4
Cc1csc(SCc2nnc(-c3ccc(Cl)cc3)o2)n1,·,91.5*,41.3%,-2.9%,-12.4%,31.8*
c1ccc(CNc2ncnc3c2cnn3-c2ccccc2)cc1,58.5%,44.5,2.3%,?,-0.5%,12.9*
Cc1ccccc1-c1nc(-c2cccnc2)no1,198.2%,82.6*,?,-19.8%,26.3%,27.8*
O=C(CSc1nc(-c2ccccc2Cl)ns1)NCc1ccco1,-12.4%,41.6,4.1%,2.8%,-12.0%,1.6
O=C(c1ccccc1NS(=O)(=O)c1cccc([N+](=O)[O-])c1)N1CCCC1,24.3%,-6.3,?,·,10.1%,-1.6
C[C@H]1CN([C@@H](C)CO)C(=O)CCCn2cc(nn2)CO[C@@H]1CN(C)C(=O)Nc1ccc2c(c1)OCCO2,·,·,·,·,-0.3%,·
CCCNC(=O)Nc1nc(C(N)c2ccc(OC)cc2)cs1 (centres undefined),·,·,·,·,28.4%,·
CC(=O)c1cccc(N(C(=O)c2ccccn2)C(C(=O)NC2CCCCC2)c2ccccc2)c1 (centres undefined),-25.6%,-8.5,10.4µM*,-5.1%,-3.8%,-3.3
Cc1c(CN(C)C)c2c(n1C)C(=O)c1ccc(Br)cc1-2,?,-15.9,11.7µM*,?,3.7%,-2.6
CCCn1c(SCC(=O)Nc2cccc(S(=O)(=O)NC3=NCCCCC3)c2)nc2ccccc2c1=O,8.28µM*,-10.5,6.57µM*,-17.5%,15.2%,-5.2
Cc1ccc(CSc2nc(N)cc(=O)[nH]2)cc1,·,-2.4,26.1%,-12.2%,-5.4%,-0.8
CN(C)C(CNC(=O)CCCN1C(=O)c2cccc3cccc(c23)C1=O)c1ccccc1 (centres undefined),?,2.5,-22.0%,?,-0.6%,5.3
N#CCC(=O)Nc1ccc(C(=O)OCC(=O)N2CCCC2=O)cc1,46.9%,·,67.5%,8.7%,14.9%,·
Cc1c(CCOC(=O)C23CC4CC(CC(C4)C2)C3)sc[n+]1Cc1ccccc1,3.29µM*,-2.0,45.9%,-4.9%,8.0%,1.1
CCc1cc(CNC(=O)CCc2nnc(CCCc3ccccc3)o2)on1,-9.6%,78.6*,?,14.4%,-2.5%,57.9*
CCC1CCCCN1S(=O)(=O)c1ccc(NC(=O)c2snnc2C)cc1 (centres undefined),?,-3.6,68.0%,?,-6.8%,-3.9
COc1cc(NCCCCCCCN)c2ncccc2c1,2.62µM*,-5.6,3.7µM*,-1.2%,-2.4%,0.9
COc1cc2ccccc2cc1C(=O)Nc1ccc(N2CCN(C(=O)C(C)C)CC2)cc1,11.7µM*,19.6,14.7µM*,10µM*,-1.1%,-3.0
COc1ccc(CCNC(=O)C2CC(=O)N(C3CCCCCCC3)C2)cc1OC (centres undefined),?,17.4,?,23.3%,1.1%,-2.7
CCOC(=O)CCn1nc(-c2ccc(Cl)cc2)cc1N,·,29.0,133.2%,-5.6%,-13.9%,20.2*
SMILES,Pf growth 48h,Shiga inhibitor,Pf growth 96h,HCV inhibitor,AMA1-RON2 inh,CHX counter
CC1CCN(Cc2c(C(=O)O)nnn2-c2nonc2N)CC1,18.7%,3.8,1.47µM*,19.9%,9.6%,-1.0
Cc1cc(C(=O)Nc2cccc(C(=O)O)c2)c(C)o1,·,20.2,141.8%,20.0%,-12.9%,2.5
COc1ccc(NC(=O)Cc2ccc(C)c(C)c2)cc1S(=O)(=O)N1CCCCC1,·,·,·,?,10.1%,·
CCc1cc(=O)oc2c3c(cc(OCC(=O)NCc4ccncc4)c12)OC(C)(C)CC3,10.4µM*,-3.0,?,?,-11.2%,-1.4
CCN(CC)C(=O)CSc1nnnn1-c1ccc(F)c(Cl)c1,13.8%,-3.7,1.3%,2.4%,-0.1%,4.4
COc1ccc([C@H]2C[C@@H](O)[C@H](n3cc(COC(=O)c4ccccc4)nn3)CN2C(=O)c2cccs2)cc1,·,·,·,·,-7.2%,·
CN(C)C(=O)c1ccc(NC(=O)c2cccc(-n3cnnn3)c2)cc1,·,·,·,·,3.5%,·
CC(=O)c1c(C)[nH]c(C(=O)Nc2cccc(S(=O)(=O)N3CCCC3)c2)c1C,·,·,·,?,17.1%,·
c1ccc2c(c1)CSc1ccccc1N2,·,·,·,-0.5%,-11.4%,·
C/C(CC(=O)N1CCN(C=O)CC1)=N\NC(=O)c1ccc(Cl)cc1,40.0%,30.6,?,7.2%,25.2%,10.8*
CCOc1ccc(NC(=O)CSc2nccn2Cc2ccco2)cc1,?,41.3*,0.0%,-11.6%,-7.4%,31.0*
CC(C)(C)c1nnc(NC(=O)c2ccc(Cl)nc2)s1,42.8%,-2.4,-23.2%,5.5%,-4.1%,2.5
CCN(CC(=O)NC(C)(C)C)C(=O)CCl,11.7µM*,-6.3,?,?,3.8%,-2.3
CCOC(=O)N1CCN(C2=C(NS(=O)(=O)c3ccc(NC(C)=O)cc3)C(=O)c3ccccc3C2=O)CC1,?,21.1,9.28µM*,-29.1%,-26.2%,15.5
Cc1cccc(N(Cc2cc3ccccc3[nH]c2=O)S(=O)(=O)c2ccccc2)c1,14.7µM*,7.6,10.4µM*,27.6%,-19.7%,-1.7
C=CCNc1nc(NCCNC(C)=O)c2sc(-c3ccccc3)cc2n1,·,·,·,·,2.1%,·
CNC(=S)SCCOc1ccccc1,18.0%,101.4*,4.1%,12.9%,26.5%,20.8*
